From PubChem
A selection: hits, their analogues and other compounds. The true share with any hit is near 18%.
Six1-Eya2 inh – Six1/Eya2 interaction inhibition. Q15475+O00167. AlphaScreen GST-Six1/His-Eya2 binding, biochemical; stronger effect = lower value. activity change, % (test concentration not listed). 360,000 tested, 0.56% active. AID 651725; in the data active means activity change below about -65%; inconclusive means mostly about -30% to -63%
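GST-Six1 + His-Eya2 (5X stock: 250/500 nM); Tris pH 8.0, 300 mM NaCl, 0.05% BSA, 0.02% Tween 20; GSH donor/Ni acceptor beads; 1 h 37 °C dark; AlphaScreen readout.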
IL1B secr inh – blocks inflammasome-driven IL-1 beta release; AID 743279; THP-1 LPS/ATP IL-1B secretion, AlphaLISA, 16 h; stronger effect = lower value; activity change, % at 57.5 µM; 360,000 tested, 4.7% active; in the data active means activity change below about -50%; inconclusive means mostly about -30% to -49%
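THP-1 cells pretreated 1 hr with compounds (up to 57.5 uM final), then stimulated with LPS (250 ng/mL final) plus ATP (1.25 mM final); secreted IL-1B measured by AlphaLISA after 16 hr, decreased signal indicating inhibition.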
TDP1 cell CPT – growth inhibition of DT40 Tdp1-/-;hTDP1 cells with camptothecin (screen for TDP1 inhibitors); AID 686979; chicken DT40 Tdp1-/-;hTDP1 cells + 20 nM CPT, ATP luminescence, 48 h; 420,000 tested, 12% active; Potency, µM (titrated, usually from 46.2 µM), without a hit: at the top dose activity change, negative = growth inhibition, actives largely listed as inhibitors; further: potency means the concentration at half of the fitted maximal effect; nearly all actives have a fitted effect of over 55% in size
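Cell growth measured by CellTiter-Glo luminescence after a minimum 48 h, 37 C compound exposure with 20 nM CPT in Tdp1-knockout DT40 cells stably expressing hTDP1, seeded 400/well; qHTS titration format.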
TDP1 block – blocks human tyrosyl-DNA phosphodiesterase 1; Q9NUW8; recombinant TDP1, AlphaScreen DNA substrate cleavage; Potency, µM (top dose mostly 130 µM), for inactives: top-dose activity change, negative = inhibition, most hits filed as inhibitors; 350,000 tested, 0.28% active; AID 485290; further: potency means the concentration at half of the fitted maximal effect; nearly all actives have a fitted effect of over 40% in size
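AlphaScreen read-out: signal falls as enzyme removes the 3' tyrosine-FITC from a 5'-biotinylated DNA oligo (15 nM, 5 min, RT). Enzyme was E. coli-made recombinant Tdp1 at 1 nM, exposed to compound for 15 min beforehand; beads 10 ug/ml, 10 min.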
TDP1 cell noCPT – qHTS for Inhibitors of human tyrosyl-DNA phosphodiesterase 1 (TDP1): qHTS in cells in absence of CPT; DT40 Tdp1-/- hTDP1 cells, no CPT, ATP luminescence, 48 h; Potency, µM (top dose mostly 46.2 µM), without a hit: at the highest dose activity change, negative = growth inhibition, hits mostly inhibitors; 420,000 tested, 15% active; AID 686978, 2013; further: potency means the concentration at half of the fitted maximal effect; nearly all actives have a fitted effect of over 55% in size
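Seeded 400 DT40-hTDP1 cells/well (vehicle DMSO, no 20 nM CPT); pinned compounds; ≥48 hr at 37 °C; CellTiter-Glo luminescence as viability measure.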
CtBP-E1A blk – CtBP/E1A binding inhibition; AlphaScreen GST-E1A/His-CtBP binding, 1536-well; stronger effect = lower value; activity change, % (test concentration not listed); 340,000 tested, 0.49% active; AID 651724; in the data active means activity change below about -65%; inconclusive means mostly about -30% to -63%
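AlphaScreen with 125 nM GST-E1A and 125 nM His-CtBP (5X stocks) in Tris pH 8.0, 300 mM NaCl, BSA, Tween 20, TCEP. Compounds preincubated 2 h at 37 deg C, then glutathione donor/nickel acceptor beads added for 1 h at 37 deg C in dark.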
The depositor's hits bear a star; ? = inconclusive; . = no result shown; [ ] = remark or other dose. Unless noted, the call rests on the fitted dose curve; in most records, active means well fitted curve in the direction sought with a large enough effect; inconclusive means small, poorly fitted or top-dose-only effect, or another doubt; inactive means no such curve, though single readings can be large; an effect the other way counts as inactive or inconclusive. On the % scale 0 is the no-effect control and ±100 the full control effect.

SMILES	Six1-Eya2 inh	IL1B secr inh	TDP1 cell CPT	TDP1 block	TDP1 cell noCPT	CtBP-E1A blk
Cc1sc2nc(SCC(=O)N3CCCCC3)[nH]c(=O)c2c1C	-3.3	26.3	-12.1%	5.5%	-8.7%	-2.0
COc1ccc(S(=O)(=O)N2CCOCC2)cc1NC(=O)c1cc(C)oc1C	-15.6	-13.2	-2.5%	-2.4%	1.9%	-13.8
CCOc1ccc(NC(=O)N2CCC(NC(=O)C(Cc3cccc(F)c3)NC(C)=O)CC2)cc1 (stereo unspecified)	10.8	15.2	0.6%	6.3%	0.4%	-1.0
Cc1oc(-c2ccccc2NC(=O)C2CCCO2)nc1CNC(=O)c1cc(F)c(F)cc1F (stereo unspecified)	.	.	-15.8%[9.04 µM]	.	-1.4%	.
O=C(O)c1ccc(Cn2cc(C(F)(F)F)ccc2=O)cc1	-1.3	-0.9	5.3%	1.2%	9.9%	.
C=CC(=O)Nc1cc2c(Nc3ccc(F)c(Cl)c3)ncnc2cc1OCCCN1CCOCC1	.	.	5.31µM*	.	4.73µM*	.
COc1ccc(-c2nn(-c3ccccc3)cc2C(=O)Nc2cccc(C(=O)O)c2)cc1[N+](=O)[O-]	7.5	28.6	-17.1%	22.4µM*	?	.
COCc1nnc(NC(=O)c2ccc(S(=O)(=O)N(C)Cc3ccccc3)cc2)o1	-3.1	75.3	?	-3.1%	?	-26.2
O=c1[nH]c(=O)n(Cc2ccccc2)c2nc(-c3ccc(Oc4ccc(F)cc4)c([N+](=O)[O-])c3)n(CCO)c12	-19.4	-23.1	16.4µM*	1.9%	18.4µM*	-24.3
COCCOC(=O)c1[nH]c2c(c1C)C(=O)CC(c1ccc(F)cc1)C2 (stereo unspecified)	0.8	61.6	3.26µM*	4.9%	5.8µM*	1.7
Cc1cc(C)cc(Oc2ccc(S(=O)(=O)N3CCN(C)CC3)cn2)c1	-7.8	-0.3	-19.7%	.	?	2.1
CCc1ccc(-c2cc(C)no2)cc1S(=O)(=O)NCCc1ccccc1	4.2	-12.7	?	-4.1%	18.4µM*	11.8
COc1ccc(-c2csc(NC(C)c3nc4cc(Cl)c(N5CCCCC5)cc4n3CCOCCO)n2)cc1 (stereo unspecified)	-3.0	-23.5	13µM*	.	?	-18.9
CCCN1CNc2c(c(=O)[nH]c(=S)n2CCc2ccccc2C)C1	.	.	-29.0%	-4.5%	-24.0%	.
CC(=O)Nc1ccc(-c2csc(NC(=O)C3=COCCO3)n2)cc1	3.4	-11.4	?	0.5%	?	-0.8
COc1ccc2[nH]c3c(NCCN4CCCCC4)ncnc3c2c1	.	.	.	6.1%	.	.
O=C(CN1CCCc2ccccc21)N/N=C/c1ccc(F)cc1F	-11.9	-2.1	20.6µM*	.	14.6µM*	-5.4
Cc1nn(-c2ccccc2)c2nc(-c3ccncc3)cc(C(=O)NCc3ccco3)c12	-4.3	-2.1	?	0.0%	18.4µM*	-1.0
COc1ccc(NC(=O)c2cccc3ccccc23)cc1	-6.9	-7.0	18.4µM*	.	20.6µM*	0.0
COc1ccc(N2CCN(C(=O)CCn3cnc4onc(-c5ccc(F)cc5)c4c3=O)CC2)cc1	.	.	23.1µM*	4.2%	?	.
